According to PubChem BioAssay:
Activity calls are given as the source filed them.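 How the source made its calls, unless noted: active means visual image review flags a hit and inhibition of aggregation exceeds 20%; inconclusive means visual hit but inhibition at or below 20%; inactive means no hit on visual image review.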

Assays:
[1] = inhibitors of TNFa-induced NFkB p65 translocation, primary screen, imaging, HUVEC, MLSMR starter and 10KST1 sets (AID 438;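 active means inhibition above 20% together with a positive visual image hit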;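 further: compound added about 3h40 before a 20 min TNFalpha stimulation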;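 on inhibition: signal is the nuclear over cytoplasmic p65 intensity ratio per well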); settings: HUVEC TNFa-induced p65 nuclear translocation; cell count: measured here: nuclei count (cytotoxicity indicator), at 2.08 µM; inhibition: at 2 µM, stronger effect = higher value, 0% TNFa-plus-vehicle, 100% no-TNFa wells
[2] = inhibitors of mutant huntingtin aggregation, primary screen, imaging, exon1htt(103Q)mCFP cells, high-content imaging (AID 483); settings: exon1htt(103Q)mCFP cell line, aggregate imaging, at 2 µM; inhibition of aggregation: stronger effect = higher value; nuclei count: measured here: cell count, toxicity;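 further: compound exposure lasted 3 days before fixation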;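 on nuclei count: percent of the per-plate median nuclei count of sample wells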
[3] = inhibitors of E-selectin induction by TNFa, primary screen, imaging, HUVEC, immunofluorescence, MLSMR starter and 10KST1 sets (AID 487;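 active means visually confirmed hit in the image check and inhibition above 20%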;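 on inhibition: signal is fraction of cell area covered by stained E-selectin grains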;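 on nuclei count: 100% = median nuclei count of all wells on the same plate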); settings: HUVEC TNFalpha-induced E-selectin immunofluorescence imaging, at 2 µM; inhibition: stronger effect = higher value; nuclei count: measured here: cell number, toxicity
[4] = biological target: Voltage-gated potassium channel subunit beta-2 (Rattus norvegicus) (UniProt P62483); test: KvBeta enzyme negative modulators, primary screen, biochemical, NADPH fluorescence (AID 622;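 active means fluorescence slope higher than the sample average by over 3 SD, cut at about -0.22 in these data, passing the limit was not always enough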;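 further: slope of raw intensity against log time taken from 70 to 1610 s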); settings: recombinant KvBeta, 4-cyanobenzaldehyde reduction, at 10 µM, stronger effect = higher value
Chain of Voltage-gated potassium channel subunit beta-2 (Rattus norvegicus) (P62483 whole entry, looked up): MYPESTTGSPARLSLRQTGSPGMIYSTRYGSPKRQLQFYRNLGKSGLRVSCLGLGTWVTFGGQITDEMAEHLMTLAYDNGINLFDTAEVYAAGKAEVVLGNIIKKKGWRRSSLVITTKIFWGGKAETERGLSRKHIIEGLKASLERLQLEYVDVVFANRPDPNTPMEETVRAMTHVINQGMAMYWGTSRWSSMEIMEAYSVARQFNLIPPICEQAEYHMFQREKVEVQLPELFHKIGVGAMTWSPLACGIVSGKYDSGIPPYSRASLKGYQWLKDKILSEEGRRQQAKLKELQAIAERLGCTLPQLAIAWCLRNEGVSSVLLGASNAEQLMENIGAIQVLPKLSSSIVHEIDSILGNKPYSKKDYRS

[5] = biological target: Voltage-gated potassium channel subunit beta-2 (Rattus norvegicus) (UniProt P62483); test: KvBeta positive modulators, primary screen, biochemical, NADPH fluorescence (AID 623;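 active means NADPH fluorescence slope more negative than the mean of all samples by about 3 SD, 99.7% confidence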;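 further: fluorescence intensity change per second fitted from 20 to 320 s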); settings: Recombinant KvBeta, NADPH fluorescence decrease slope, 10 min; at 10 µM; stronger effect = lower value
[6] = biological target: Alpha-2C adrenergic receptor (Homo sapiens) (UniProt P18825); test: modulators of alpha2C/GIRK thallium flux, primary screen, cell-based, HEK293 alpha2C/GIRK1/2 (AID 624;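 active means fluorescence slope after compound addition differing from the mean of all screened samples at 99.7% confidence, in either direction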;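 further: slope of fluorescence ratio to pre-addition baseline per second over 15 to 24 s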); settings: thallium flux BTC fluorescence, at 10 µM, actives lie on both sides
Chain of Alpha-2C adrenergic receptor (Homo sapiens) (P18825 whole entry, looked up): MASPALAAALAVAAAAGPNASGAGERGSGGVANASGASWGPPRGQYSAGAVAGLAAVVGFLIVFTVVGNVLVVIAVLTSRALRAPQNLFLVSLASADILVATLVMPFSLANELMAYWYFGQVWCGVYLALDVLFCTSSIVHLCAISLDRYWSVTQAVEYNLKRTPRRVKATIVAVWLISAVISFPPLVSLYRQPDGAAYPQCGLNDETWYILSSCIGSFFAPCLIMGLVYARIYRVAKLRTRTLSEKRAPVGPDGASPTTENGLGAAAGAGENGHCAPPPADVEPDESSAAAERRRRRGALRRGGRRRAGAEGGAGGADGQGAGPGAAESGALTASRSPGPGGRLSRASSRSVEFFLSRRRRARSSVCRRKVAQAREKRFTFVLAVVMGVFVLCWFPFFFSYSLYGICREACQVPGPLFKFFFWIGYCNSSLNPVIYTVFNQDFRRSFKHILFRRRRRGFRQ

[7] = inhibitors of Sendai virus-induced IRF3 signaling, primary screen, TLR/RLR signaling modifier project, cell-based, Sendai virus stimulus, luciferase, 10K MLSCN set (AID 602276;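 active means inhibition at or above 50% at 10 µM; inactive means inhibition below 50%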;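 further: firefly luciferase from ISG56 promoter only with Renilla not read in this screen; 0% = Sendai virus plus DMSO and 100% = medium plus DMSO without virus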); settings: HEK293 RL24 IRF3 luciferase reporter, at 10 µM, stronger effect = higher value
[8] = inhibitors of poly I:C-induced TLR3 signaling, primary screen, cell-based, poly I:C stimulus, luciferase, 10K MLSCN set (AID 602277;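 active means inhibition of the reporter signal at or above 50%; inactive means inhibition below 50%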); settings: HEK293-TLR3 RL24 IRF3 luciferase reporter, at 10 µM, stronger effect = higher value

Which cell count [1] does the source give for `Cc1nnc(SCC(=O)Nc2cc(C(F)(F)F)ccc2N2CCOCC2)o1` here?
Its cell count is 271.

What about the inhibition [1] of the same compound?
The inhibition was 0.2% (inactive).

And the inhibition of aggregation [2]?
Its inhibition of aggregation is 16.1% (inactive).

And the nuclei count [2]?
Its nuclei count is 99.1%.

What about the inhibition [3] of the same compound?
The inhibition was -2.6% (inactive).

What about the nuclei count [3] of the same compound?
Its nuclei count is 95.1%.

What about the fluorescence slope [4] of the same compound?
Its fluorescence slope is -0.379 (inactive).

And the NADPH fluorescence slope [5]?
The NADPH fluorescence slope was -3.9e-07 (inactive).

And the slope [6]?
The slope was 0.00303 (inactive).

What about the inhibition [7] of the same compound?
Its inhibition is 10.8% (inactive).

And the inhibition [8]?
The inhibition was 32.5% (inactive).

With `O=c1[nH]cnc2c1C1(CCCC1)Cc1ccccc1-2` as the compound, how does the cell count [1] read?
The cell count was 381.

What about the inhibition [1] of the same compound?
The inhibition was -10.6% (inactive).

What about the inhibition of aggregation [2] of the same compound?
The inhibition of aggregation was 19.5% (inactive).

What about the nuclei count [2] of the same compound?
The nuclei count was 87%.

What about the inhibition [3] of the same compound?
Its inhibition is -22.8% (inactive).

What about the nuclei count [3] of the same compound?
The nuclei count was 110%.

What about the fluorescence slope [4] of the same compound?
The fluorescence slope was -0.274 (inactive).

And the NADPH fluorescence slope [5]?
Its NADPH fluorescence slope is -1.9e-05 (inactive).

What about the slope [6] of the same compound?
The slope was 0.00586 (inactive).

What about the inhibition [7] of the same compound?
Its inhibition is 9.37% (inactive).

And the inhibition [8]?
Its inhibition is 35.4% (inactive).

Which results are given for `Cc1ccccc1Cc1c(C)nc2c(C(=O)N3CCN(Cc4ccc5c(c4)OCO5)CC3)cnn2c1C`?
cell count [1]: 631; inhibition [1]: -4.4% (inactive); inhibition of aggregation [2]: 19.5% (inactive); nuclei count [2]: 132%; inhibition [3]: -11.8% (inactive); nuclei count [3]: 95.4%; fluorescence slope [4]: -0.415 (inactive); NADPH fluorescence slope [5]: -1.3e-05 (inactive); slope [6]: 0.00443 (inactive); inhibition [7]: 10.8% (inactive); inhibition [8]: 27.9% (inactive)

What does the source list for `O=C(CN1CCN(c2cccc(Cl)c2)CC1)N1CCCC1`?
cell count [1]: 330; inhibition [1]: -8.7% (inactive); inhibition of aggregation [2]: 19.2% (inactive); nuclei count [2]: 73%; inhibition [3]: -69% (inactive); nuclei count [3]: 87.6%; fluorescence slope [4]: -0.581 (inactive); NADPH fluorescence slope [5]: -1.8e-05 (inactive); slope [6]: 0.00658 (inactive); inhibition [7]: -11.1% (inactive); inhibition [8]: -35.4% (inactive)

Which cell count [1] does the source give for `CSc1cccc(NC(=O)C2CCN(S(=O)(=O)c3ccc(F)cc3)CC2)c1` here?
Its cell count is 376.

And the inhibition [1]?
Its inhibition is -0.2% (inactive).

And the inhibition of aggregation [2]?
Its inhibition of aggregation is 10.8% (inactive).

And the nuclei count [2]?
The nuclei count was 104%.

What about the inhibition [3] of the same compound?
Its inhibition is -69.1% (inactive).

What about the nuclei count [3] of the same compound?
The nuclei count was 115%.

And the fluorescence slope [4]?
The fluorescence slope was -0.353 (inactive).

What about the NADPH fluorescence slope [5] of the same compound?
The NADPH fluorescence slope was 5.7e-05 (inactive).

What about the slope [6] of the same compound?
Its slope is 0.00752 (inactive).

What about the inhibition [7] of the same compound?
The inhibition was 16.9% (inactive).

And the inhibition [8]?
The inhibition was 39.3% (inactive).

Which cell count [1] does the source give for `CCOC(=O)C(CCc1nnc(N)s1)C(=O)OCC` here?
Its cell count is 710.

And the inhibition [1]?
The inhibition was -6.3% (inactive).

What about the inhibition of aggregation [2] of the same compound?
Its inhibition of aggregation is 3.1% (inactive).

And the nuclei count [2]?
The nuclei count was 105%.

And the inhibition [3]?
The inhibition was -16.4% (inactive).

What about the nuclei count [3] of the same compound?
The nuclei count was 98.7%.

And the fluorescence slope [4]?
The fluorescence slope was -0.474 (inactive).

What about the NADPH fluorescence slope [5] of the same compound?
The NADPH fluorescence slope was 1.7e-06 (inactive).

And the slope [6]?
Its slope is 0.00419 (inactive).

And the inhibition [7]?
The inhibition was 16.5% (inactive).

What about the inhibition [8] of the same compound?
Its inhibition is 11.9% (inactive).

Which cell count [1] does the source give for `c1ccc(-c2noc(C3CCCCC3)n2)nc1` here?
Its cell count is 665.

What about the inhibition [1] of the same compound?
Its inhibition is -44.9% (inactive).

And the inhibition of aggregation [2]?
The inhibition of aggregation was -13.4% (inactive).

And the nuclei count [2]?
Its nuclei count is 97.5%.

What about the inhibition [3] of the same compound?
The inhibition was -29.2% (inactive).

What about the nuclei count [3] of the same compound?
Its nuclei count is 110%.

And the fluorescence slope [4]?
Its fluorescence slope is -0.52 (inactive).

And the NADPH fluorescence slope [5]?
The NADPH fluorescence slope was -2.4e-05 (inactive).

What about the slope [6] of the same compound?
Its slope is 0.00485 (inactive).

What about the inhibition [7] of the same compound?
The inhibition was -1.58% (inactive).

What about the inhibition [8] of the same compound?
Its inhibition is -68.3% (inactive).

For `COC(=O)[C@@H](NC(=O)NCc1ccccc1Cl)C(C)C`, which cell count [1] is on record?
Its cell count is 732.

What about the inhibition [1] of the same compound?
The inhibition was 8.4% (inactive).

What about the inhibition of aggregation [2] of the same compound?
The inhibition of aggregation was -23.1% (inactive).

What about the nuclei count [2] of the same compound?
The nuclei count was 100%.

And the inhibition [3]?
Its inhibition is 15.5% (inactive).

What about the nuclei count [3] of the same compound?
Its nuclei count is 109%.

What about the fluorescence slope [4] of the same compound?
Its fluorescence slope is -0.469 (inactive).

And the NADPH fluorescence slope [5]?
Its NADPH fluorescence slope is -2.9e-05 (inactive).

What about the slope [6] of the same compound?
The slope was 0.00402 (inactive).

What about the inhibition [7] of the same compound?
The inhibition was 4.11% (inactive).

What about the inhibition [8] of the same compound?
The inhibition was 32.6% (inactive).

With `O=C(COC(=O)C1CC1)c1c[nH]c2ccccc12` as the compound, how does the cell count [1] read?
Its cell count is 468.

And the inhibition [1]?
Its inhibition is 4.3% (inactive).

And the inhibition of aggregation [2]?
Its inhibition of aggregation is 3% (inactive).

What about the nuclei count [2] of the same compound?
The nuclei count was 114%.

And the inhibition [3]?
Its inhibition is -24.9% (inactive).

What about the nuclei count [3] of the same compound?
Its nuclei count is 103%.

What about the fluorescence slope [4] of the same compound?
Its fluorescence slope is -0.587 (inactive).

And the NADPH fluorescence slope [5]?
Its NADPH fluorescence slope is -2.6e-05 (inactive).

What about the slope [6] of the same compound?
The slope was 0.00646 (inactive).

And the inhibition [7]?
The inhibition was -49.1% (inactive).

And the inhibition [8]?
Its inhibition is -96.8% (inactive).

With `O=C(NCc1ccccc1)C1CCCN1S(=O)(=O)c1cccc2cccnc12` (centres undefined) as the compound, how does the cell count [1] read?
Its cell count is 521.

What about the inhibition [1] of the same compound?
The inhibition was -4.4% (inactive).

And the inhibition of aggregation [2]?
The inhibition of aggregation was -7.9% (inactive).

And the nuclei count [2]?
The nuclei count was 67.5%.

And the inhibition [3]?
Its inhibition is -42.2% (inactive).

What about the nuclei count [3] of the same compound?
The nuclei count was 111%.

What about the fluorescence slope [4] of the same compound?
The fluorescence slope was -0.561 (inactive).

And the NADPH fluorescence slope [5]?
The NADPH fluorescence slope was 3.4e-05 (inactive).

And the slope [6]?
The slope was 0.00702 (inactive).

And the inhibition [7]?
Its inhibition is 3.4% (inactive).

What about the inhibition [8] of the same compound?
Its inhibition is 34.5% (inactive).

With `COc1ccccc1-c1nnc(SCC(=O)NC2CCCCC2)o1` as the compound, how does the cell count [1] read?
The cell count was 490.

What about the inhibition [1] of the same compound?
Its inhibition is -7.8% (inactive).

What about the inhibition of aggregation [2] of the same compound?
The inhibition of aggregation was -6.8% (inactive).

What about the nuclei count [2] of the same compound?
The nuclei count was 76%.

And the inhibition [3]?
Its inhibition is -86% (inactive).

What about the nuclei count [3] of the same compound?
The nuclei count was 104%.

What about the fluorescence slope [4] of the same compound?
Its fluorescence slope is -0.56 (inactive).

And the NADPH fluorescence slope [5]?
Its NADPH fluorescence slope is 5e-05 (inactive).

And the slope [6]?
The slope was 0.00636 (inactive).

And the inhibition [7]?
Its inhibition is -1.61% (inactive).

What about the inhibition [8] of the same compound?
Its inhibition is 30.3% (inactive).

For `CCOC(=O)N1CCN(Cc2nc3c(c(=O)n(C)c(=O)n3C)n2Cc2ccccc2)CC1`, which cell count [1] is on record?
Its cell count is 598.

And the inhibition [1]?
The inhibition was 2.9% (inactive).

And the inhibition of aggregation [2]?
The inhibition of aggregation was -8.1% (inactive).

And the nuclei count [2]?
The nuclei count was 120%.

And the inhibition [3]?
Its inhibition is 0.1% (inactive).

And the nuclei count [3]?
The nuclei count was 115%.

And the fluorescence slope [4]?
The fluorescence slope was -0.538 (inactive).

What about the NADPH fluorescence slope [5] of the same compound?
Its NADPH fluorescence slope is -3.9e-05 (inactive).

And the slope [6]?
The slope was 0.00607 (inactive).

What about the inhibition [7] of the same compound?
Its inhibition is 9% (inactive).

What about the inhibition [8] of the same compound?
The inhibition was 14.8% (inactive).

Which results are given for `COc1ccc(C(=O)Nc2ccccc2C(=O)NCCN2CCOCC2)cc1`?
cell count [1]: 462; inhibition [1]: -2.2% (inactive); inhibition of aggregation [2]: -3.2% (inactive); nuclei count [2]: 98.2%; inhibition [3]: -23.5% (inactive); nuclei count [3]: 103%; fluorescence slope [4]: -0.429 (inactive); NADPH fluorescence slope [5]: -1.1e-05 (inactive); slope [6]: 0.00486 (inactive); inhibition [7]: -23.4% (inactive); inhibition [8]: -25.1% (inactive)

For `Cc1cc(C)nc(Sc2ccc3nnc(C(F)(F)C(F)(F)C(F)(F)F)n3n2)n1`, which cell count [1] is on record?
Its cell count is 564.

What about the inhibition [1] of the same compound?
Its inhibition is -21.1% (inactive).

And the inhibition of aggregation [2]?
Its inhibition of aggregation is -9.9% (inactive).

And the nuclei count [2]?
The nuclei count was 115%.

And the inhibition [3]?
Its inhibition is 4.1% (inactive).

What about the nuclei count [3] of the same compound?
The nuclei count was 99.7%.

And the fluorescence slope [4]?
The fluorescence slope was -0.495 (inactive).

And the NADPH fluorescence slope [5]?
The NADPH fluorescence slope was -3.3e-05 (inactive).

And the slope [6]?
Its slope is 0.00541 (inactive).

What about the inhibition [7] of the same compound?
The inhibition was -0.722% (inactive).

And the inhibition [8]?
Its inhibition is 24.8% (inactive).
